Compound activity (PubChem)
Rows were chosen to be rich in hits. Some 1.2% of all compounds tested hit in one or more screens of this group.
NPR1 activator = GC-A (human) enzyme activation; HEK293 GC-A cells, cGMP TR-FRET, EC30 ANP; 0% at EC30 ANP, 100% saturating ANP; activation, % at 10 µM; 0.14% of 370,000 active; AID 1671463; in the data active = activation above about 40%
Target sequence (P16066 whole entry, looked up): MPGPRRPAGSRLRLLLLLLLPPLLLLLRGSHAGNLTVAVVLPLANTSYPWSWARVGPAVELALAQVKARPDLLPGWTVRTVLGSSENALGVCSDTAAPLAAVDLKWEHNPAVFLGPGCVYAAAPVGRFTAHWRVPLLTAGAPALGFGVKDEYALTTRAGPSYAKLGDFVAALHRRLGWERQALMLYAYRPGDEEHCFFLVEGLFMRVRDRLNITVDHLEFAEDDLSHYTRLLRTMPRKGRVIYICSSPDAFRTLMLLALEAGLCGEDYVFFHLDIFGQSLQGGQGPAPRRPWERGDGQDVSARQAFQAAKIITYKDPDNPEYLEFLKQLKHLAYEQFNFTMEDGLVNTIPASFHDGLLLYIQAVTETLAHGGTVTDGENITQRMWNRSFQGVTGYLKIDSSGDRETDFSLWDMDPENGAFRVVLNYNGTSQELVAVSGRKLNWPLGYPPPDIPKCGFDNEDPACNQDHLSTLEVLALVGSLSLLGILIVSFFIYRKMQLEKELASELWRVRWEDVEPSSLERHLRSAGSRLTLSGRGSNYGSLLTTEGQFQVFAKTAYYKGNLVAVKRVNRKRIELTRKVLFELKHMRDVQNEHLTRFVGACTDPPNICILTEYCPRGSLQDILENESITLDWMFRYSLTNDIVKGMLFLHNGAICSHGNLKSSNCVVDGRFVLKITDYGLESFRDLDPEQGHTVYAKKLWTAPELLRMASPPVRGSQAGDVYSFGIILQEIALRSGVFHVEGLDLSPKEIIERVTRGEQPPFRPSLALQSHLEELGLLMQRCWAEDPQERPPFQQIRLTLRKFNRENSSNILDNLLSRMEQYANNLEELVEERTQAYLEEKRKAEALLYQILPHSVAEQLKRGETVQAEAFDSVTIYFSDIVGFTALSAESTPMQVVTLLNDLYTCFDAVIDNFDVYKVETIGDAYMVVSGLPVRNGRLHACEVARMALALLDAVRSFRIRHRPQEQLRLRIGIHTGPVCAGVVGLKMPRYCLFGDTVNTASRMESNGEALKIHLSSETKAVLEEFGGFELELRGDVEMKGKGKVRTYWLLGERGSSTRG
NPR2 activator = GC-B (human) receptor activation; HEK293-GC-B cells, CNP EC30, cGMP TR-FRET; 0% at EC30 CNP, 100% saturating CNP; 0.11% of 370,000 active; P20594; activation, % at 10 µM;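 active = activation at 10 µM reaching about 35% in either raw or pattern-adjusted values, limit read from the data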
MsrA act = activators of bovine methionine sulfoxide reductase A | activation, % at 10.6 µM | 0.3% of 360,000 active | purified bovine MsrA, absorbance read-out | AID 602163; in the data active = activation above about 7.5%
MsrA inh = inhibitors of bovine MsrA; inhibition, % at 15.5 µM; AID 651718; 0.75% of 360,000 active; purified bovine MsrA, absorbance read-out; in the data active = inhibition above about 4.5%
Hits are given with their value; – = inactive; · = not tested or not shown.

SMILES	NPR1 activator	NPR2 activator	MsrA act	MsrA inh
CC(C)CNC(=O)OCc1cn(Cc2ccccc2F)nn1	–	–	·	·
Cc1c(NC(=O)C(C)OC(=O)/C=C/c2ccccc2)c(=O)n(-c2ccccc2)n1C (configuration not stated)	–	–	–	–
O=S(=O)(c1ccc(Oc2ncnc3scc(-c4ccccc4)c23)cc1)N1CCOCC1	–	–	–	–
COc1ccc(COc2cc(-c3cccc(OC)c3)nc3ccc(NC(=O)c4cccnc4)cc23)cc1	52.1	57.3	–	–
CS(=O)(=O)c1sc(C#N)c2c1C(=O)CC(c1ccccc1)C2 (configuration not stated)	–	48.4	–	–
Cc1c(C(N)=O)sc2nc(-c3ccccc3)cn12	–	74	–	–
C#CCN1CC(N(C)CCOC(=O)CCCc2ccccc2)CS1(=O)=O (configuration not stated)	–	–	·	·
Cc1ccsc1/C=N/NC(=O)c1c[nH]c2ccccc12	–	–	–	5.1
CC(Nc1cc(N2CCN(C(=O)C(C)(C)C)CC2)ccc1[N+](=O)[O-])c1ccccc1 (configuration not stated)	–	–	–	10.7
O=C(Nc1ccon1)c1ccc(N2CCCCC2)c([N+](=O)[O-])c1	–	–	–	–
CC1Cc2nc(SCC(N)=O)n(C)c(=O)c2S1 (configuration not stated)	–	–	–	–
NC(=S)N=Nc1c(O)[nH]c2ccc(F)cc12	–	–	–	4.5
N#Cc1nc(NCC(F)F)nc(Nc2cc(F)cc(F)c2)n1	44.5	39.5	–	–
Cc1cc(-n2c(C)cc(C(=O)CSc3ccccn3)c2C)no1	–	–	–	–
O=C(N1CCC(Cc2ccccc2)CC1)n1ncc(C(O)(c2ccccc2)c2ccccc2)n1	–	–	·	·
O=C(NCCc1csc(-c2ccccc2)n1)c1c(F)cccc1F	–	–	–	–
CCOC(=O)c1cnc2c(c(C)nn2-c2ccc(C)cc2)c1Cl	60.2	–	–	–
O=[N+]([O-])c1cc(Cl)ccc1-c1nc(-c2ccccc2)no1	–	–	–	–
COc1ccc(-c2csc(NC(C)c3nc4cc(C(=O)NCCCO)ccc4n3Cc3ccc(C)cc3)n2)cc1 (configuration not stated)	–	47	–	–
N#C/C(=C(/O)c1ccccc1F)c1nc2cc(C(F)(F)F)ccc2s1	–	–	–	4.7
CC(=O)OC12CCCN(C1)/C(=C/c1cccc(Cl)c1)C2 (configuration not stated)	–	–	·	·
CC(C)c1ccc(C2NC(=S)NC3=C2C(=O)CC(C)(C)C3)cc1 (configuration not stated)	42.6	–	–	–
COc1ccc([C@H]2CC(=O)C=C(/C=C/c3ccccc3)C2)cc1OC	–	–	–	4.6
O=C(Nc1ccccc1C(F)(F)F)O[C@@H]1CC[C@@]23CCCN2C(=O)CCC[C@H]3C1	–	–	·	·
COc1ccc(/C=N/Nc2cc(C)nc(N)n2)cc1	–	–	–	–
SMILES	NPR1 activator	NPR2 activator	MsrA act	MsrA inh
COc1ccccc1-c1cc(C(F)(F)F)nc(S(=O)(=O)CCCC(=O)NCc2ccc(F)cc2)n1	75	–	–	–
O=[N+]([O-])c1cc(Cl)ccc1-c1nc(-c2ccncc2)no1	46	–	–	–
COc1ccc(Nc2c(-c3ccco3)nc3ccc(C)cn23)cc1	–	36	–	–
COc1ccc(-c2cc(C(F)(F)F)nc(S(=O)(=O)CCCC(=O)Nc3cc(C)on3)n2)cc1OC	–	–	–	–
CC(Cc1ccccc1)=NNc1ccc([N+](=O)[O-])cc1[N+](=O)[O-]	–	–	–	–
Cn1c(=O)c2c(nc(NC3CCCCC3)n2Cc2ccccc2)n(C)c1=O	79	54	–	–
Cc1nn(CCCC(=O)Nc2sc3c(c2C#N)CCC3)c(C)c1[N+](=O)[O-]	–	–	–	25
CC(=O)c1ccc(N2CCN(C(=O)C3CCN(S(=O)(=O)c4cccs4)CC3)CC2)cc1	–	–	–	4.6
COc1ccccc1-c1cc2nc(C)c(CCC(=O)NCc3ccc(F)cc3)c(C)n2n1	–	–	–	–
COC(=O)CC(=O)CC(NS(=O)(=O)c1ccc(C)cc1)c1ccccc1 (configuration not stated)	–	–	·	–
COC(=O)c1cc2c(c3c4cc(C)ccc4n(S(=O)(=O)c4ccc(C)cc4)c13)C(=O)N(Cc1ccc(C(F)(F)F)cc1)C2	–	–	·	–
O=C(Nc1c(-c2ccccc2)nc2ncccn12)c1ccccc1	–	–	·	·
